Measured values as given in PubChem BioAssay (NCATS).
Records with an inconclusive call do not appear. The source made the active and inactive calls. Calls come from the whole dose curve; as a rule, active = well fitted inhibition curve with a large enough effect; inconclusive = small, poorly fitted or top-dose-only effect; inactive = flat fitted curve, though single readings scatter.

Assays:
[1] = test system: PC26; test: qHTS profiling for inhibitors of Plasmodium falciparum proliferation (AID 504749); note: potency is the fitted concentration of half-maximal effect; settings: P. falciparum in erythrocytes, SYBR Green DNA, 72 h; series mostly up to 28.7 µM
Method in brief: (§1)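 SYBR Green fluorescence (ex 485 nm, em 535 nm) reports parasite DNA after 72 h compound exposure of infected red cells at 0.3% parasitemia, 2.5% hematocrit; signal normalized to 0.29 uM artemisinin and vehicle wells.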

[2] = test system: PC49; test: as above; settings: P. falciparum in erythrocytes, SYBR Green DNA, 72 h; series mostly up to 28.7 µM
Method in brief: as §1

[3] = test system: SC27B; test: as above; settings: P. falciparum in erythrocytes, SYBR Green DNA, 72 h; series mostly up to 28.7 µM
Method in brief: as §1

[4] = test system: TAB109; test: as above; settings: P. falciparum in erythrocytes, SYBR Green DNA, 72 h; series mostly up to 28.7 µM
Method in brief: as §1

[5] = test system: TAB113; test: as above; settings: P. falciparum in erythrocytes, SYBR Green DNA, 72 h; series mostly up to 28.7 µM
Method in brief: as §1

[6] = test system: TAB165; test: as above; settings: P. falciparum in erythrocytes, SYBR Green DNA, 72 h; series mostly up to 28.7 µM
Method in brief: as §1

[7] = test system: W2; test: as above; settings: P. falciparum in erythrocytes, SYBR Green DNA, 72 h; series mostly up to 28.7 µM
Method in brief: as §1

[8] = test system: KB-3-1; test: Cytotoxic Profiling of Annotated Libraries Using Quantitative High-Throughput Screening (AID 1296008); settings: Five cell lines viability, CellTiter-Glo ATP luminescence, 48-72 h; max response: stronger effect = lower value; note: % is set by controls: 0 for no effect and ±100 for the full control effect
Method in brief: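 Cells exposed to compounds for 48 or 72 hr at 37 degrees Celsius. Viability read as ATP-coupled luminescence with CellTiter-Glo after 10 min at room temperature.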
Note: nearly all actives have a fitted effect of over 60% in size.

CC(C)(Oc1ccc(C2CCCc3ccccc32)cc1)C(=O)O (stereo not given)
inactive: Potency [1] | Potency [2] | Potency [3] | Potency [4] | Potency [5] | Potency [6] | Potency [7] | max response [8] -10.9%

Nc1ncnc2c1ncn2CCOCP(=O)(O)O
inactive: Potency [1] | Potency [2] | Potency [3] | Potency [4] | Potency [5] | Potency [6] | Potency [7] | max response [8] -6.33%

Cc1c(Cl)cccc1Nc1ncccc1C(=O)O
inactive: Potency [1] | Potency [2] | Potency [3] | Potency [4] | Potency [5] | Potency [6] | Potency [7] | max response [8] 2.98%

O=c1[nH]c(=O)n([C@H]2C[C@H](O)[C@@H](CO)O2)cc1/C=C/Br
inactive: Potency [1] | Potency [2] | Potency [3] | Potency [4] | Potency [5] | Potency [6] | Potency [7] | max response [8] 1.96%

CC1(O)CCC(C(C)(C)O)CC1 (stereo not given)
inactive: Potency [1] | Potency [2] | Potency [3] | Potency [4] | Potency [5] | Potency [6] | Potency [7] | max response [8] -9.81%

NC(=O)[C@H]1O[C@@H](O)[C@H](O)[C@@H](O)[C@@H]1O
inactive: Potency [1] | Potency [2] | Potency [3] | Potency [4] | Potency [5] | Potency [6] | Potency [7] | max response [8] 4.29%

CO
inactive: Potency [1] | Potency [2] | Potency [3] | Potency [4] | Potency [5] | Potency [6] | Potency [7] | max response [8] 17.7%

CSc1nc2cc(Oc3cccc(Cl)c3Cl)c(Cl)cc2[nH]1
inactive: max response [8] -1.84%
active: Potency [1] 5.36 µM | Potency [2] 12.6 µM | Potency [3] 12.6 µM | Potency [4] 7.94 µM | Potency [5] 8.91 µM | Potency [6] 7.94 µM | Potency [7] 6.75 µM

CCc1ccc(S(=O)(=O)O)cc1
inactive: Potency [1] | Potency [2] | Potency [3] | Potency [4] | Potency [5] | Potency [6] | Potency [7] | max response [8] 6.98%

CN1C(=O)C[C@@H](C(=O)N[C@@H](Cc2cnc[nH]2)C(=O)N2CCC[C@H]2C(N)=O)NC1=O
inactive: Potency [1] | Potency [2] | Potency [3] | Potency [4] | Potency [5] | Potency [6] | Potency [7] | max response [8] 5.84%

CC(C)(COP(=O)(O)OP(=O)(O)OC[C@H]1O[C@@H](n2cnc3c(N)ncnc32)[C@H](O)[C@@H]1OP(=O)(O)O)C(O)C(=O)NCCC(=O)NCCS (stereo not given in full)
inactive: Potency [1] | Potency [2] | Potency [3] | Potency [4] | Potency [5] | Potency [6] | Potency [7] | max response [8] 7.71%

CCOC(=S)SSC(=S)OCC
inactive: Potency [1] | Potency [2] | Potency [3] | Potency [4] | Potency [5] | Potency [6] | Potency [7] | max response [8] 4.67%

OCCCNc1ccccc1
inactive: Potency [1] | Potency [2] | Potency [3] | Potency [4] | Potency [5] | Potency [6] | Potency [7] | max response [8] 2.06%

CC(C)[C@H](N)C(=O)OCC(CO)OCn1cnc2c(=O)[nH]c(N)nc21 (stereo not given in full)
inactive: Potency [1] | Potency [2] | Potency [3] | Potency [4] | Potency [5] | Potency [6] | Potency [7] | max response [8] 3.14%

CC(CC=O)CCCC(C)(C)O (stereo not given)
inactive: Potency [1] | Potency [2] | Potency [3] | Potency [4] | Potency [5] | Potency [6] | Potency [7] | max response [8] 7.65%

Cc1nc(NS(=O)(=O)c2ccc(N)cc2)nc(C)c1Br
inactive: Potency [1] | Potency [2] | Potency [3] | Potency [4] | Potency [5] | Potency [6] | Potency [7] | max response [8] 9.38%

C/C=C/C=C/C(=O)O
inactive: Potency [1] | Potency [2] | Potency [3] | Potency [4] | Potency [5] | Potency [6] | Potency [7] | max response [8] 5.4%

CCc1ncnc2cc(OC)c(OC)cc12
inactive: Potency [1] | Potency [2] | Potency [3] | Potency [4] | Potency [5] | Potency [6] | Potency [7] | max response [8] -4.18%

OCl
inactive: Potency [1] | Potency [2] | Potency [3] | Potency [4] | Potency [5] | Potency [6] | Potency [7] | max response [8] 19.8%

C=C(C)C1CC=C(C)CC1 (stereo not given)
inactive: Potency [1] | Potency [2] | Potency [3] | Potency [4] | Potency [5] | Potency [6] | Potency [7] | max response [8] 7.51%

CC(=O)[C@H]1CC[C@H]2[C@@H]3C=CC4=CC(=O)CC[C@@]4(C)[C@H]3CC[C@]12C
inactive: Potency [1] | Potency [2] | Potency [3] | Potency [4] | Potency [5] | Potency [6] | Potency [7] | max response [8] -2.63%

O=C(O)COc1ccc(CCNS(=O)(=O)c2ccccc2)s1
inactive: Potency [1] | Potency [2] | Potency [3] | Potency [4] | Potency [5] | Potency [6] | Potency [7] | max response [8] -3.19%

O=C(O)/C=C/C(=O)Nc1ccc(S(=O)(=O)Nc2nccs2)cc1
inactive: Potency [1] | Potency [2] | Potency [3] | Potency [4] | Potency [5] | Potency [6] | Potency [7] | max response [8] -6.18%

NCCO/C=C/[C@H](N)C(=O)O
inactive: Potency [1] | Potency [2] | Potency [3] | Potency [4] | Potency [5] | Potency [6] | Potency [7] | max response [8] 0.921%

COC(=O)CC[C@H](N)C(=O)O
inactive: Potency [1] | Potency [2] | Potency [3] | Potency [4] | Potency [5] | Potency [6] | Potency [7] | max response [8] 0.526%
